# ChEMBL document CHEMBL4513216, “Probing the Open Global Health Chemical Diversity Library for Multistage-Active Starting Points for Next-Generation Antimalarials” (ACS Infect Dis, 2020)
# The campaign covered roughly 68,000 compounds. About 2,700 (4%) showed an effect of 50% or more. The sample as a whole holds a higher share of strong results than the screen did.
# Tested on: Plasmodium berghei
# Test: Screen against P. berghei liver stage (PbLuc), transformed with Luciferase, at 2uM
# Assay type: functional, HepG2
# Details: tested at 2 uM
row,SMILES,INHIBITION [%]
1,Cc1cc(C(=O)N2CCN(S(C)(=O)=O)[C@@H](C)C2)c(F)cc1F,1.27
2,Cc1nc(CN2CCN(C(=O)c3ccc(=O)n(C)c3)CC2)cs1,-3.4
3,CNc1nc2cn(Cc3ccc(Cl)cc3)c(=O)c-2c[nH]1,16.38
4,COC(C)C(=O)NS(=O)(=O)c1ccc(F)c(C(F)(F)F)c1 (stereo not drawn),35.7
5,Cc1nc(N)ncc1C(=O)N1CCCC1(C)C(=O)N(C)C (stereo not drawn),50.17
6,CCCN(C)S(=O)(=O)NC(=O)c1ccc(CC)o1,13.28
7,Cc1nc(CNC(=O)NC(C)c2ccc3c(c2)OCCCO3)cs1 (stereo not drawn),-10.62
8,CCC(c1nc(CC(C)C)nn1-c1ccccn1)n1cccn1 (stereo not drawn),-72.12
9,c1cncc(OCC2CN(Cc3ccsc3)Cc3nccn3C2)c1 (stereo not drawn),45.82
10,CC1CCCN(Cc2cccc(C(=O)Nc3nccs3)c2)C1 (stereo not drawn),63.46
11,CCC(C(=O)Nc1ccc2nc(C)oc2c1)N1CCCC1=O (stereo not drawn),14.06
12,Cc1ccsc1CN1CCC(n2cc(C(O)c3ccccc3)nn2)CC1 (stereo not drawn),-6.04
13,COc1ccnc(N2CCC3(CC2)[C@H](O)C[C@@H]3OCCN(C)C)n1,-2.96
14,CC(C)N1CCCC(Cc2nccnc2Cl)C1 (stereo not drawn),-47.18
15,O=C([C@@H]1CCO[C@@H]2CCN(CC3CCOCC3)C[C@H]21)N1CCCO1,-3.19
16,CC(=O)N[C@@H]1CN(C(=O)CC2CCOCC2)C[C@H]1O,-4.48
17,COc1ccc(CNC(=O)CCc2nnc3ccccn3c2=O)cc1,8.41
18,O=C(Nc1cccnc1)[C@H]1C[C@H]2OCC[C@H]2N(Cc2ccc(F)cc2)C1,26.62
19,CCn1nc(C)c(-c2cncn2Cc2ccccc2CN(C)C)c1C,17.29
20,Cc1nc2[nH]cnc(NCCN3CCCC3)c-2n1,-20.68
21,Cc1cc(-c2nn(C)c(Cl)c2CN2CCCCC(N)C2)no1 (stereo not drawn),51.81
22,O=C(NCCNc1cnccn1)c1scnc1Cl,-6.71
23,CCOC[C@@H]1CC[C@H]2[C@H](CCN2C(=O)c2ccncc2F)O1,50.61
24,CC(C)(C)c1nc(CN2CCOC(Cn3cncn3)C2)cs1 (stereo not drawn),-5.09
25,CCn1ccc(CNC(=O)c2cc(OC)cc(OC)c2)n1,65.06
26,CC(C)(C(=O)N1CCCC(OCc2cccnc2)C1)n1cccc1 (stereo not drawn),27.81

row,SMILES,INHIBITION [%]
1,COc1cc(OC)cc(C(=O)NCCCNc2ncccn2)c1,57.75
2,CCc1nc(CN2CCCN(C(=O)c3ccco3)CC2)cs1,70.27
3,CCCc1ccc(CN2CCC3(CCC(=O)N(CCCOC)C3)CC2)o1,-26.08
4,O=c1[nH][nH]cc1-c1ccnc(NCCc2cccnc2)n1,7.4
5,COCC1Cn2nnc(-c3cnn(C)c3)c2CN1Cc1ccoc1 (stereo not drawn),19.42
6,CSCC(=O)N1CCc2c(cnc(C)c2-c2noc(-c3cc[nH]n3)n2)C1,18.84
7,CCCN(CC)C(=O)c1cc(Cn2c(C)nc3ccccc32)[nH]n1,38.75
8,O=C(NC1CCS(=O)(=O)c2ccccc21)c1sccc1C1CC1 (stereo not drawn),-10.14
9,CCS(=O)(=O)c1ncc(CN(C)Cc2ccccc2OC)n1CCOC,60.74
10,O=c1c2cnc(N3CCCCC3)nc2ccn1Cc1ccco1,-77.67
11,O=C(NCCNc1ncccn1)c1ccc(Br)cc1,-68.24
12,CN(C(=O)c1ccc[nH]1)C1CCC(NC(=O)OC(C)(C)C)CC1 (stereo not drawn),48.21
13,CN(CC(=O)N1CCC(Oc2ccccc2)CC1)c1cnccn1,33.16
14,O=c1[nH]c2nc(NCC3CCCO3)ncc2c(=O)n1-c1cccc(F)c1 (stereo not drawn),61.06
15,CC(C)CNC(=O)c1cn(C(C)C)cc2c(=O)[nH]nc1-2,55.52
16,CC(C)(C)C(=O)N1CCCC1c1nc(O)cc(-c2ccccn2)n1 (stereo not drawn),-10.16
17,CC(C)CC(NC(=O)Nc1ccc(F)c(Cl)c1)C(=O)O (stereo not drawn),56.54
18,CC(=O)N1CCC(C(=O)N(CC(F)F)c2cccc(Cl)c2)CC1,23.06
19,Cc1noc([C@]23COC[C@H]2CN(C(=O)Cc2ccsc2)C3)n1,15.36
20,Cc1cccc(-c2nccnc2C2CCN(C)CC2)c1C,-25.17
21,CC(C)(O)CN1CCN(C(=O)COCC(F)(F)F)CC1,13.76
22,O=C(c1cnnn1-c1ccccc1)N1CCCC(c2ccn[nH]2)C1 (stereo not drawn),-44.17
23,CCc1ccc(C2CC(=O)Nc3cc(NS(C)(=O)=O)ccc32)o1 (stereo not drawn),-24.85
24,NC(=O)C1CN(C(=O)C2(c3ccc(F)cc3F)CCCC2)CCO1 (stereo not drawn),56.49
25,Cc1cc(-c2nn(C)c(Cl)c2CN2CC[C@H](CO)[C@@H](O)C2)no1,-5.87
26,CC(C)NC(=O)CNC(C)c1c(F)cccc1Cl (stereo not drawn),5.34

row,SMILES,INHIBITION [%]
1,CCOC(=O)N1CCN(c2nc(N)c3ccccc3n2)CC1,-12.08
2,Cc1ccccc1C(=O)N1C[C@@H]2C(CN(C)CCc3ccccn3)[C@@H]2C1 (stereo partly drawn),56.21
3,CN1CCN(C(=O)C2(S(C)(=O)=O)CCCC2)Cc2ccccc21,-21.76
4,CCN(CCn1cccn1)Cc1nc(-c2cccc(C)c2)oc1C,65.76
5,CCN1C[C@@H]2[C@@H](OC)CCN(S(=O)(=O)c3ccccc3F)[C@@H]2C1,-22.38
6,O=S(=O)(NCCCn1cncn1)c1ccc2c(c1)CCO2,-9.13
7,Cc1occc1-c1nc(NC2CCCC2)ncc1-c1ccccn1,11.97
8,O=C1CCC2(CCCN(c3ncc(Cl)cc3F)C2)CN1CC1CC1 (stereo not drawn),-31.23
9,O=C1NCCO[C@H]2CN(C(=O)CCc3ccccc3Cl)CC[C@@H]12,46.58
10,CC(CCc1ccccc1)NC(=O)Nc1cnn(CC(N)=O)c1 (stereo not drawn),41.72
11,CCN(C)S(=O)(=O)N1C[C@H]2CC[C@@H](C1)N(Cc1cscn1)C2=O,48.21
12,CS(=O)(=O)NCc1cnc2n1CCN(Cc1ccoc1)CC2,50.17
13,Nc1cccnc1N1CCN(c2ccccc2)CC1,-43.35
14,C[C@H](O)CNc1cc(-c2ccccc2)ncn1,59.56
15,Cc1cnc(NCc2ccncc2)nc1-c1cnn(C)c1,72.34
16,CCn1ccc2cc(NC(=O)CC3CCCO3)ccc21 (stereo not drawn),-73.93
17,CCCC(=O)NC1CCCN(Cc2cccs2)C1 (stereo not drawn),53.65
18,CN1CCCN(C(=O)NCc2ccccc2Cn2cncn2)CC1,28.62
19,Cc1ccc(CNCC2Cn3nnc(-c4cccc(F)c4)c3CO2)o1 (stereo not drawn),-17.26
20,COc1ccccc1CNC(=O)CN(C)C(C)c1nccs1 (stereo not drawn),38.91
21,CCn1nnc2c1C(COCCN(C)C)CN(S(C)(=O)=O)C2 (stereo not drawn),34.19
22,CC(C)OCCCNC(=O)C1CCC(=O)N(C2CCCC2)C1 (stereo not drawn),68.61
23,Cn1c(CCNC(=O)C2CCCN(C3CCOCC3)C2)n[nH]c1=O (stereo not drawn),-36.65
24,COCCN(C)C(=O)c1nc2c(s1)CCCN2C,32.04
25,CC(C)N(C)Cc1cc(=O)n2c(n1)CN(C(=O)c1ccnnc1)CCC2,25.92
26,CN(C)c1ncccc1CNC(=O)NCc1ccco1,37.15

row,SMILES,INHIBITION [%]
1,COc1ccc(C(C)NC(=O)NCCCn2cncn2)cc1F (stereo not drawn),-40.52
2,CCN(CC)C1COc2c(cc(Br)c(C)c2C)C1=O (stereo not drawn),24.56
3,CCN(C)C[C@@H]1CN(S(=O)(=O)c2ccc(C#N)cc2)C[C@@H]1CO,14.82
4,CCn1nc(C(=O)N2CCNCC2C(=O)Nc2ccc(C)nc2)cc1C (stereo not drawn),3.82
5,CNC(=O)C1=NOC2(CCN(Cc3nccs3)C2)C1 (stereo not drawn),5.9
6,CCC1CN(CC(=O)NCCN(CC)CC)c2ccccc2S1 (stereo not drawn),18.23
7,O=C([C@@H]1CCO[C@@H]2CCN(CC3CC3)C[C@H]21)N1CCCCO1,57.07
8,O=C(Cc1ccc(S(=O)(=O)C(F)F)cc1)N1CCCC1,33.7
9,c1ccc(Cc2noc(CCNC3CCOC4(CCOCC4)C3)n2)cc1 (stereo not drawn),-7.16
10,CC(C)Nc1ncnc2c1CCN(C(=O)Cc1ccccn1)CC2,14.23
11,CCn1cncc1CN(Cc1ccc(OC)cc1OC)CC1CCCO1 (stereo not drawn),33.64
12,CN1CCN(C(=O)[C@H]2C[C@H]3[C@H](CCN3Cc3nccs3)O2)CC1,37.54
13,Cc1noc2nc(C3CCN(CC4CCCCC4)CC3)cc(C(F)F)c12,-7.7
14,CCN1CCCC1CNC(=O)CCc1cccs1 (stereo not drawn),9.27
15,CN(C)c1nccc(N2CCO[C@H]3CN(Cc4nccn4C)C[C@H]32)n1,11.6
16,COc1cccc(OC2CN(C(=O)c3ccnc(OC)c3)C2)c1,6.85
17,Cc1nc(N)sc1C(=O)N1CCCC(c2nccn2CCCN(C)C)C1 (stereo not drawn),29.02
18,Cn1ccnc1CN1C[C@@H]2OCCN(c3ncccn3)[C@@H]2C1,52.17
19,CCc1nc(CN(C(C)=O)C2CCN(CCc3cnn(C)c3)C2)no1 (stereo not drawn),-10.66
20,CN1CCCC(c2nc3c([nH]2)CC(C)(C)CNC3=O)C1 (stereo not drawn),-3.25
21,Cc1ccc(C(=O)N2CCC3(CCN(Cc4ccccn4)C3=O)C2)cn1 (stereo not drawn),17.64
22,Cc1ccc(-c2nc(CN3CCC(C(=O)N(C)C)CC3)cs2)o1,27.91
23,Cc1ccc(CC(=O)N2CCC(Nc3cccnn3)CC2)s1,50.75
24,CCC(C)[C@H](N)c1nnc(SCC(=O)Nc2ccc(Br)cc2)o1 (stereo partly drawn),-7.19
25,N#Cc1ccccc1CN1C[C@H]2CC[C@@H](C1)N(Cc1cscn1)C2=O,-66.52
